Results reported in PubChem BioAssay.
For part of these data: Results with a measured potency or affinity are listed apart. The source made the active and inactive calls.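 Rule for the calls, unless noted: active = calcium signal ratio cut to more than 3 SD under the fully stimulated control mean yet still positive, in both repeats and the primary screen; inactive = the rest.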

Key:
[1] = test system: TRPC4 beta (transient receptor potential cation channel C4), mouse; assay: TRPC4 cation channel opening, retest – cell-based, Fluo4 calcium, HEK293 TRPC4beta/mu-opioid, duplicates, 10 µM, confirmation (AID 2426;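 active = fluorescence ratio normalized to control raised more than 50% in primary screen plus both repeat runs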); settings: Fluo4 calcium fluorescence, at 10 µM; stronger effect = higher value
[2] = test system: transient receptor potential cation channel C4 beta (TRPC4), mouse; assay: TRPC4 cation channel opening, second retest – cell-based, second round, Fluo4, HEK293 TRPC4beta/mu-opioid, 1 µM, confirmation (AID 2461;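 active = primary screen active and over 50% activation in each of two duplicate runs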); settings: Fluo4 calcium fluorescence, at 1 µM; stronger effect = higher value
[3] = test system: TRPC4 (transient receptor potential cation channel C4 beta), mouse; assay: potentiation of DAMGO EC20 TRPC4 response – cell-based, second round, Fluo-4, HEK293 TRPC4beta/mu-opioid, 1 µM, confirmation (AID 2554;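 active = primary screen hit whose fluorescence ratio, in both repeats, exceeds the weak agonist control mean by 3 SD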); settings: DAMGO EC20, Fluo-4 calcium flux, at 1 µM; stronger effect = higher value
[4] = test system: TRPC4 beta (transient receptor potential cation channel C4), mouse; assay: potentiation of DAMGO EC20 TRPC4 response – cell-based, Fluo-4, HEK293 TRPC4beta/mu-opioid, confirmation (AID 2555;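 active = primary screen hit whose calcium fluorescence ratio, in both repeats, exceeds the weak agonist control mean by 3 SD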); settings: DAMGO EC20, Fluo-4 calcium flux, at 10 µM; stronger effect = higher value
[5] = biological target: Short transient receptor potential channel 4 (Mus musculus) (UniProt Q9QUQ5); assay: blockers of DAMGO-evoked TRPC4 calcium flux – cell-based, Fluo4, HEK293 TRPC4beta/mu-opioid, confirmation (AID 2636;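 active = calcium signal cut by more than 3 SD below the full-agonist control yet still positive, in both repeats and the earlier primary screen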); settings: at 10 µM; stronger effect = higher value
Sequence of Short transient receptor potential channel 4 (Mus musculus) (Q9QUQ5 whole entry, looked up): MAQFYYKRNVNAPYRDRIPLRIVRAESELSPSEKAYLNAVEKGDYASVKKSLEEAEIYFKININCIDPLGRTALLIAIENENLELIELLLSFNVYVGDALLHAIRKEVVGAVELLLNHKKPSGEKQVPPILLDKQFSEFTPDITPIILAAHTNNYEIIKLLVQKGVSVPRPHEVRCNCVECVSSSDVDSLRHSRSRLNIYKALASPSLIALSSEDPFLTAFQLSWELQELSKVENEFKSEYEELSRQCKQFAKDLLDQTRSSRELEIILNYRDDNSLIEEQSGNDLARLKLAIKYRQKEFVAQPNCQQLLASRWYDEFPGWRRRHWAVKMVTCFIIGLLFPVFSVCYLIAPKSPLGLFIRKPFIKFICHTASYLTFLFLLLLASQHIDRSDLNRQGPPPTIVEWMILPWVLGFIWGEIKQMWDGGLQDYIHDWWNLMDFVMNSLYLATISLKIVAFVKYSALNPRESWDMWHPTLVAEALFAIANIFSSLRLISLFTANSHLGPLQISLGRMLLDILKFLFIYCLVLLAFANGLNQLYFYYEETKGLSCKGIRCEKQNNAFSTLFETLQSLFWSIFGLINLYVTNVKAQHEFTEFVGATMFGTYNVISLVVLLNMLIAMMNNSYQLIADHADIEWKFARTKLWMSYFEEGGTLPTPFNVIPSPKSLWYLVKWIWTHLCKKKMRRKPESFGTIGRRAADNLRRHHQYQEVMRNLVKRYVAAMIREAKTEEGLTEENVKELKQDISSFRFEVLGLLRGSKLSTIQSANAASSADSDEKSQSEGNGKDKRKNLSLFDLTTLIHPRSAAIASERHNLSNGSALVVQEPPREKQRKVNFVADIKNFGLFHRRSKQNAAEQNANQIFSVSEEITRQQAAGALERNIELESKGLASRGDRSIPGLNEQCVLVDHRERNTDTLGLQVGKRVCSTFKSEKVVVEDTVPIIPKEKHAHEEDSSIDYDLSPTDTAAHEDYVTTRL

[6] = biological target: Short transient receptor potential channel 4 (Mus musculus) (UniProt Q9QUQ5); assay: blockers of DAMGO-evoked TRPC4 calcium flux – cell-based, second round, Fluo4, HEK293 TRPC4beta/mu-opioid, 1 µM, confirmation (AID 2637); settings: at 1 µM; stronger effect = higher value;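 for inhibition: percent of integrated ratio relative to wells lacking test compound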
[7] = biological target: Short transient receptor potential channel 4 (Mus musculus) (UniProt Q9QUQ5); assay: calcium entry via TRPC4 opening agents – cell-based, HEK293 TRPC4/mu-opioid, Fluo-4 calcium, dose response (AID 434937;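 active = primary screen activator hit with a dose response curve and TRPC4 channel activation at any tested dose; inactive = no activation, no dose response, or not a primary hit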)
[8] = biological target: Short transient receptor potential channel 4 (Mus musculus) (UniProt Q9QUQ5); assay: potentiation of DAMGO-evoked TRPC4 calcium signal – cell-based, HEK293 TRPC4/mu-opioid, Fluo-4 calcium, EC20 DAMGO, dose response (AID 434941;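 active = earlier screen potentiator hit that boosts the TRPC4 ion channel at some dose, with a dose response; inactive = no potentiation, no dose response, or not a prior hit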;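 note: calcium entry triggered by an EC20 dose of DAMGO at the co-expressed mu-opioid receptor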)
[9] = biological target: Short transient receptor potential channel 6 (Mus musculus) (UniProt Q61143); assay: TRPC6 blockade by TRPC4 inhibitor hits – cell-based, HEK293, membrane potential dye, duplicate, selectivity assay for TRPC4 inhibitor project, confirmation (AID 434948;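 active = active in primary screen and both duplicates, each dropping signal beyond three positive-control SD with fluorescence still positive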); settings: HEK293 TRPC6, membrane potential dye fluorescence, at 10 µM, stimulated with maximal-effect acetylcholine; stronger effect = higher value
Sequence of Short transient receptor potential channel 6 (Mus musculus) (Q61143 whole entry, looked up): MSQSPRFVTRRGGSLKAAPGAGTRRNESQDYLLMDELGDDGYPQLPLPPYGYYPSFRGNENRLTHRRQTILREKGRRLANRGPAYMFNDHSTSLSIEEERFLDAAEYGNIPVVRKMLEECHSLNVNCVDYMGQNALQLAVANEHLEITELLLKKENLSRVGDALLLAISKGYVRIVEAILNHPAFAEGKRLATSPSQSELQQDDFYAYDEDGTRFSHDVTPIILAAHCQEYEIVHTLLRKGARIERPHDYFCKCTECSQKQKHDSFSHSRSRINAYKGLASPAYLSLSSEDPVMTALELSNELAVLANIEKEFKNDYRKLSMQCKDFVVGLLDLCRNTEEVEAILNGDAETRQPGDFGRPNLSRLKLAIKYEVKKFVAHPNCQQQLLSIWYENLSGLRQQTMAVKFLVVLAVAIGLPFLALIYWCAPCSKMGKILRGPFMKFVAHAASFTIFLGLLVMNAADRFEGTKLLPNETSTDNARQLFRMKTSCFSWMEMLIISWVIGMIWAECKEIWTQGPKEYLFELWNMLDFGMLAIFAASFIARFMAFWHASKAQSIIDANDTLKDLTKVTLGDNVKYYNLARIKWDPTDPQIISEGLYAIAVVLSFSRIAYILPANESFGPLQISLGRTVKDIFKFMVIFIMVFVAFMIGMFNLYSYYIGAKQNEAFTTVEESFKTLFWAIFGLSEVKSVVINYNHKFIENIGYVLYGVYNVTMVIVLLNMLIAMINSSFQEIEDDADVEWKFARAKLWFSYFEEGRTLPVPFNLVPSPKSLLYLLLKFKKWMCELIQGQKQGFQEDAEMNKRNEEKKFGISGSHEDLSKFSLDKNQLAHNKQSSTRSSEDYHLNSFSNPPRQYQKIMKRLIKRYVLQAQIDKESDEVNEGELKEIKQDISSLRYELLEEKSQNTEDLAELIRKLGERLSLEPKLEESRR

[10] = biological target: Short transient receptor potential channel 6 (Mus musculus) (UniProt Q61143); assay: TRPC6 opening by TRPC4 activator hits – cell-based, HEK293, membrane potential dye, duplicate, selectivity assay for TRPC4 activator project, confirmation (AID 434950;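 active = membrane potential signal rise above negative control mean plus 3 SD in both duplicates, also active in the earlier TRPC4 screen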); settings: HEK293 TRPC6, membrane potential fluorescence, at 10 µM; activation: stronger effect = higher value; outcome: activation
[11] = biological target: Short transient receptor potential channel 6 (Mus musculus) (UniProt Q61143); assay: positive modulators of mouse TRPC6 channel – HEK293 cells, membrane potential dye, duplicate, selectivity assay for TRPC4 potentiator project, confirmation (AID 434952;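 active = compound raising the membrane signal above positive-control mean plus 3 SD in both repeats, and a primary screen hit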); settings: HEK293 TRPC6, membrane potential dye fluorescence, at 10 µM, maximal acetylcholine added after compound; stronger effect = higher value
[12] = biological target: Short transient receptor potential channel 4 (Mus musculus) (UniProt Q9QUQ5); assay: calcium flux activators in TRPC4/5HT1a cells, counter-screen for TRPC4 activator project, cell-based, second counter screen, HEK293 TRPC4/5HT1a, Fluo-4 (AID 434977;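 active = calcium signal rise above buffer-control mean plus 5 SD in both duplicates, and also a hit in the primary screen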); settings: Fluo-4 calcium flux, at 10 µM; stronger effect = higher value
[13] = serotonin-gated TRPC4 signal block – cell-based, second counter screen, HEK293 TRPC4/5HT1a, Fluo-4, counter-screen for TRPC4 inhibitor project, confirmation (AID 434978;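 active = primary screen active whose calcium signal fell more than 3 SD beyond the full-serotonin control mean in both duplicate plates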;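 for outcome: serotonin given first at submaximal then at maximal dose after compound preincubation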); settings: Fluo-4 calcium flux, at 10 µM, serotonin added to trigger calcium flux; stronger effect = higher value
[14] = test system: TRPC4 (mouse), co-expressed with 5HT1a in HEK293; assay: enhancement of serotonin-evoked TRPC4 response – cell-based, second counter screen, HEK293 TRPC4/5HT1a, Fluo-4, counter-screen for TRPC4 potentiator project, confirmation (AID 434979;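 active = signal rise over 3 SD above mean of control wells given weak agonist, in both repeats and first screen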); settings: Fluo-4 calcium flux, at 10 µM, serotonin added at its EC20 dose; stronger effect = higher value
[15] = nonspecific calcium rise without TRPC4 – cell-based, HEK293 mu-opioid receptor line, counter-screen for TRPC4 activator project, confirmation (AID 449723;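 active = hit in primary screen, with calcium signal over 5 SD above buffer well mean in both duplicates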;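 note: counter screen cells carry the mu-opioid receptor alone and lack TRPC4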); settings: HEK293 mu-opioid cells, Fluo-4 calcium fluorescence, at 10 µM; stronger effect = higher value
[16] = nonspecific potentiation of DAMGO calcium response – cell-based, HEK293 mu-opioid receptor line, counter-screen for TRPC4 allosteric potentiator project, confirmation (AID 449724;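 active = calcium signal rise more than 3 SD above the low-dose agonist control mean, in both duplicate plates and the primary screen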); settings: HEK293 mu-opioid receptor cells, Fluo-4 calcium flux, at 10 µM, compound added before EC20 DAMGO stimulus; stronger effect = higher value

Measured: inhibition

CCCCN(CCCC)/C(N)=N/c1nc(C)cc(C)n1
active: [13] 35.1%
inactive: all other assays above

CCCCc1nc(SCCOC)c2c(=O)n(C)c(=O)n(C)c2n1
active: [5] 88% | [13] 12.3%
inactive: all other assays above

CN1CCCCc2c1nc1ccccc1c2N (tested in a mixture with another compound)
active: [5] 95% | [6] 83% | [9] 27% | [13] 12.4%
inactive: all other assays above

CCOC(=O)C1=NN(c2ccccc2C)C2=NC(C)=C(C(=O)OC)C(c3cccc(OC)c3)N12 (stereo not given)
active: [5] 75% | [13] 20.5%
inactive: all other assays above

Cc1cc2cc(C#N)c(NCCNC(=S)NCCCN3CCOCC3)nc2cc1C
active: [5] 94% | [13] 26.6%
inactive: all other assays above

O=C1COc2ccc(N3C(=O)C=CC3=O)cc2N1
active: [5] 88% | [13] 31.1%
inactive: all other assays above

CC12CCC(C/C1=N/OC(=O)c1cccc([N+](=O)[O-])c1)C2(C)C (stereo not given)
active: [5] 82% | [6] 40% | [13] 28.3%
inactive: all other assays above

CCOC(=O)c1c(-c2cccc(C)c2)csc1NC(=O)C1CC=CCC1C(=O)O (stereo not given)
active: [5] 89% | [13] 46.1%
inactive: all other assays above

O=C(Nc1ccnn1C1CCN(CCCC2CCCC2)CC1)c1ccccc1Cl
active: [5] 97%
inactive: all other assays above

COc1ccc2c(c1)sc(N)[n+]2Cc1cc(C)cc2cccnc12
active: [5] 99% | [9] 37% | [13] 28.6%
inactive: all other assays above

Cc1cc(C)c2[nH]c(=O)c(CN(Cc3cccnc3)C(=S)NCCCN(C)C)cc2c1
active: [5] 89% | [6] 60% | [13] 20.5%
inactive: all other assays above

COc1ccccc1N(C(=O)c1snc(C(N)=O)c1N)C(C(=O)NCc1ccccc1)c1ccc(C)o1 (stereo not given)
active: [6] 49% | [13] 25.3%
inactive: all other assays above

O=C(O)c1ccc(NC(=S)NC(=O)c2ccc(-c3ccccc3)cc2)cc1
active: [5] 64% | [13] 43.1%
inactive: all other assays above

OCCNc1nc2ccccc2n1CCN1CCCCC1
active: [5] 91% | [13] 22.9%
inactive: all other assays above

COCCn1c(SCC(=O)Nc2ccccc2OC)nc2c([nH]c3ccccc32)c1=O
active: [5] 71% | [13] 36.6%
inactive: all other assays above

Cc1[nH]nc(-c2ccc(O)cc2O)c1-c1ccc(Cl)cc1
active: [5] 86% | [13] 23.5%
inactive: all other assays above

COc1cc(CNC2CCCC2)c(Br)cc1OCc1ccccc1
active: [5] 87% | [13] 34.4%
inactive: all other assays above

Cc1nn(-c2cccc(Cl)c2)c2nc(C(F)(F)F)[nH]c(=O)c12
active: [5] 95% | [6] 56% | [13] 34.8%
inactive: all other assays above

Cc1cc(C)c2nc(C)cc(N/N=C/c3ccc(O)cc3)c2c1
active: [5] 91% | [9] 35%
inactive: all other assays above

CCOc1ccc2c(C)nc(NC3=NC(C)(C)C=C(C)N3)nc2c1
active: [5] 96% | [6] 37%
inactive: all other assays above

Cc1cccc(N(C(=O)c2snc(C(N)=O)c2N)C(C(=O)NCC2CCCO2)c2ccc3ncccc3c2)c1 (stereo not given)
active: [5] 85%
inactive: all other assays above

O=C(CN1CCN(Cc2ccccc2Cl)CC1)N=Nc1c(O)[nH]c2ccccc12
active: [5] 90% | [6] 50%
inactive: all other assays above

CCCCC(=O)N(c1ccc(C(=O)O)cc1)c1nc(-c2ccc(Cl)cc2)c(CC)s1
active: [5] 52% | [13] 17.1%
inactive: all other assays above

CNc1nc(SCc2ccccc2Cl)nc2c1CCCC2
active: [5] 90% | [13] 13.9%
inactive: all other assays above

c1ccc(Cn2c(CN3CCCC3)nc3ccccc32)cc1
active: [5] 96% | [6] 67% | [13] 18%
inactive: all other assays above

CC(=O)Nc1ccc(S(=O)(=O)NC2=C(N3CCN(Cc4ccccc4)CC3)C(=O)c3ccccc3C2=O)cc1
active: [5] 72% | [6] 40% | [9] 30%
inactive: all other assays above

O=C(Nc1ccc(Oc2ccccc2)nc1)C1CCN(Cc2ccccc2)CC1
active: [5] 74% | [13] 32.6%
inactive: all other assays above

CCCN1C2=NCCN2c2cc(C)c(C)cc21
active: [5] 91% | [6] 48% | [9] 40.5% | [13] 25.6%
inactive: all other assays above

Cc1nn(C(=O)CNS(=O)(=O)c2ccccc2)c(C)c1Sc1ccc(Cl)cc1
active: [5] 89% | [6] 62% | [9] 52.5% | [13] 11.3%
inactive: all other assays above

c1ccc(CNc2c3ccccc3nc3ccccc23)cc1
active: [5] 95% | [6] 60% | [9] 38% | [13] 23.7%
inactive: all other assays above
